# This is part of a sample that, as a whole, favours compounds with a hit. Of some 83,000 tested, about 20% had one in any assay.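 Note: values are percent growth. 100 is the growth of untreated cells, values between 100 and 0 indicate rising inhibition; between -100 and 0 indicates cell death.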 A number with no mark means an inactive call. Activity calls are given as the source filed them. The calls were made as follows: active = growth percent below 10; inactive = the rest.
# Tests used:
# Assay in all cases: NCI-60 one-dose screen, 48 h (100 = growth as untreated, 0 = no growth, -100 = all killed)
# Settings in all cases: 10 µM
# [1] = system: HCT-15 colon
# [2] = system: HT29 colon
# [3] = system: SNB-75 CNS
# [4] = system: SNB-19 CNS
# [5] = system: U251 CNS
# [6] = system: PC-3 prostate
# [7] = system: SK-MEL-5 melanoma
# [8] = system: UACC-62 melanoma
# [9] = system: LOX IMVI melanoma
# [10] = system: SK-MEL-28 melanoma
# [11] = system: SK-MEL-2 melanoma
# [12] = system: SN12C renal
# [13] = system: UO-31 renal
# [14] = system: TK-10 renal
# [15] = system: ACHN renal
# [16] = system: CAKI-1 renal
# [17] = system: A498 renal
# [18] = system: CCRF-CEM leukemia
# [19] = system: MOLT-4 leukemia
SMILES,growth [1],growth [2],growth [3],growth [4],growth [5],growth [6],growth [7],growth [8],growth [9],growth [10],growth [11],growth [12],growth [13],growth [14],growth [15],growth [16],growth [17],growth [18],growth [19]
COc1ccc(Nc2ccnc(N3CCN(c4ccnc5cc(Cl)ccc45)CC3)n2)cc1,7.35% (active),-6.34% (active),-20.9% (active),28.7%,8.61% (active),0.553% (active),-55.1% (active),-4.07% (active),4.18% (active),5.19% (active),-19.3% (active),14.1%,-1.7% (active),4.85% (active),11.2%,6.78% (active),-6.15% (active),2.09% (active),-48.9% (active)
C=CCn1c(C)nc2cc(Nc3nc(Nc4ccc5nc(C)n(CC=C)c5c4)c4ccccc4n3)ccc21,-76.2% (active),-69.4% (active),-96.7% (active),-66.1% (active),-90.7% (active),-91.7% (active),-95.2% (active),-83.3% (active),-83.3% (active),-88% (active),-84.1% (active),-69.6% (active),-94.4% (active),-97.2% (active),-97.4% (active),-86.4% (active),-100% (active),-11.3% (active),-26.8% (active)
N#Cc1c(-c2ccccc2)nc(SCC(=O)N2CCOCC2)[nH]c1=O,103%,106%,61.4%,111%,105%,98.1%,102%,100%,91.9%,114%,107%,99.1%,71.9%,110%,98.5%,94.1%,93.5%,95.1%,83.5%
COc1ccc(NC(=O)c2sc3nc4c(cc3c2N)C(O)CCC4)cc1 (configuration not stated),95.5%,97.8%,110%,97.1%,105%,95.7%,99.5%,98.9%,102%,102%,96%,99.8%,86.4%,122%,113%,92.7%,-8.3% (active),101%,92.8%
Cc1cc(C)c(/C=C2\C(=O)Nc3ccc(NC(=O)CCCCCCC(=O)NO)cc32)[nH]1,86%,11.4%,-1.02% (active),31.2%,4% (active),5.9% (active),6.38% (active),-12.3% (active),7.92% (active),24%,-5.24% (active),44%,66%,10.6%,58.5%,68.7%,-9.05% (active),23.9%,13.2%
Cc1ccc(C2C=C(c3ccc(Cl)cc3)N=C3SC=CN32)c(Br)c1 (configuration not stated),75.1%,67.9%,75.5%,74.2%,60.3%,65.5%,84.8%,83.3%,55.9%,105%,105%,94%,57.8%,125%,91.8%,65.1%,87%,55.7%,64.9%
Cc1cc(OI)c(C(C)C)cc1-c1cc(C(C)C)c(OI)cc1C,105%,101%,107%,104%,103%,98.6%,103%,98.7%,93.4%,103%,80.7%,101%,83.5%,97.3%,96%,95.1%,85.4%,98.3%,86.8%
COc1cccc(C(=O)NNc2nc(N3CCOCC3)nc(N3CCN(C(c4ccccc4)c4ccccc4)CC3)n2)c1,89.2%,95%,71.5%,86.3%,85.2%,55.1%,53.3%,65.8%,83.1%,93.4%,85.3%,75.3%,39.7%,86.7%,76.3%,44.7%,51.3%,85.1%,63.2%
O=C(O)CN1C(=O)C=CC1=O,100%,104%,103%,106%,102%,99.8%,101%,103%,102%,123%,98.2%,106%,91.6%,96.7%,104%,102%,91.6%,107%,85.2%
O=C1/C(=C/c2ccc(O)cc2)Oc2ccc(Cl)cc21,89.1%,155%,82.8%,85.1%,89.9%,95.1%,74.8%,82.5%,82.3%,142%,109%,84.6%,38.5%,117%,95.4%,77.1%,125%,88.2%,81.1%
CCOC(=O)[C@@H]1[C@H](c2ccccc2)[C@H]([N+](=O)[O-])[C@H](c2cn(-c3ccccc3)nc2C)N1Cc1ccccc1,43%,76.4%,81.5%,77.7%,51.2%,46%,76.3%,60.9%,65.6%,85.4%,85.5%,88.8%,71.7%,106%,73.9%,69%,97.6%,59.8%,51.7%
Fc1ccc(-c2cc(C(Cl)Cl)no2)cc1,96.9%,114%,72.4%,94.7%,108%,93%,94.3%,92.8%,101%,109%,116%,97.6%,78.7%,131%,102%,84.9%,99.3%,93.1%,108%
CCNC1(NC#N)CCCCC1,98.8%,123%,91.2%,110%,98.9%,95%,96.8%,105%,104%,103%,157%,100%,90.9%,141%,111%,96.3%,98.3%,102%,108%
Cc1cc(C)c(C(=O)OC(C)CNC2CCCCC2)c(C)c1 (configuration not stated),97.5%,90.5%,92.1%,97.5%,97.8%,93.9%,101%,103%,88.3%,105%,95%,100%,68.6%,92%,97.8%,97%,92.1%,89.7%,84.7%
COc1cc(-c2c(C#N)c(N)n3c(nc4ccccc43)c2C#N)cc(Br)c1OC,63.9%,32.1%,-8.28% (active),57.4%,25.3%,37.2%,35.8%,55.2%,52.9%,57.5%,76.7%,40.1%,17.5%,11.1%,50.1%,69.1%,67.1%,19.6%,43.3%
Nc1ccc(C2=CC(c3ccc(Cl)cc3)N3C=CSC3=N2)cc1 (configuration not stated),-57.7% (active),-42.9% (active),-15.6% (active),-65.2% (active),-83.5% (active),-28.1% (active),-97.6% (active),-67.1% (active),-83.3% (active),-89.7% (active),-49.9% (active),-45.2% (active),-96% (active),-30.1% (active),-100% (active),-19.5% (active),-93.5% (active),-22.1% (active),-11% (active)
COc1ccc(/C=C2\CCC3C(CCCC34OCCO4)C2=O)cc1 (configuration not stated),66.2%,80.1%,105%,90.1%,99.2%,86.4%,87.3%,81%,80.8%,95.1%,88.4%,96.8%,80.5%,95.3%,93.6%,80.2%,106%,79.1%,78.2%

SMILES,growth [1],growth [2],growth [3],growth [4],growth [5],growth [6],growth [7],growth [8],growth [9],growth [10],growth [11],growth [12],growth [13],growth [14],growth [15],growth [16],growth [17],growth [18],growth [19]
C[n+]1c(/C=C/c2c[nH]c3ccccc23)ccc2ccccc21,90.7%,49.2%,90.9%,68.4%,69.9%,52.1%,59.2%,54.2%,60.5%,84.8%,83.9%,64.4%,60.5%,89.6%,77.1%,88.8%,54.5%,43.4%,9.37% (active)
COc1ccc(-c2cc(=O)n(-c3nc4ccccc4[nH]3)[nH]2)cc1OC,32%,109%,60.2%,63.2%,45.9%,62.5%,62.7%,31%,61.8%,84%,51%,75%,56.1%,93.9%,57.6%,38.7%,30.9%,-4.05% (active),-32% (active)
O=C(NCCCl)c1cc(Cl)cc(Cl)c1,97.1%,107%,76.8%,108%,98.7%,93.2%,101%,94.9%,102%,103%,117%,97%,84%,117%,107%,96.8%,80.9%,97.2%,105%
COc1ccc(-c2nc(NC(=O)CS(=O)(=O)c3ccc(F)cc3)sc2C)cc1,18.7%,4.71% (active),79.6%,86.8%,47.8%,44.1%,35.9%,74.9%,51.6%,88.5%,72.7%,55.5%,26.8%,98.4%,73.5%,51.8%,93.6%,21.2%,35.5%
FC(F)(F)c1ccc(-c2ncc(-c3ccc(C(F)(F)F)cc3)c(NCc3cc(C(F)(F)F)cc(C(F)(F)F)c3)n2)cc1,44.9%,76.1%,72.4%,29.1%,27.1%,31.4%,96.9%,51.6%,21.5%,89.5%,69.9%,34.2%,37.1%,86.9%,27.4%,37.5%,54.1%,46.7%,59.3%
O=NN(CCCl)C(=O)NCc1ccc(-c2ccc(CNC(=O)N(CCCl)N=O)cc2)cc1,98.7%,96.9%,82.7%,84.6%,70.3%,86.7%,94.2%,86.2%,72.2%,104%,95.1%,97.8%,67.7%,105%,105%,96.6%,102%,93.3%,82.3%
COc1cccc(C2(C)Nc3ccccc3-c3nc4ccccc4n32)c1 (configuration not stated),105%,113%,103%,105%,101%,109%,101%,102%,101%,107%,105%,100%,94.2%,106%,102%,99.8%,95.6%,99.1%,84.5%
O=C(CCCC(=O)N/N=C/c1cc(Cl)ccc1O)N/N=C\c1cc(Cl)ccc1O,28.1%,55.4%,58.9%,48.1%,21%,24%,-1.89% (active),-16.9% (active),7.26% (active),35.8%,51.7%,35.3%,5.41% (active),32.3%,23.1%,-1.73% (active),63.5%,-0.225% (active),-12.9% (active)
O=C(Nc1cccc(F)c1)Nc1cccc(Cl)c1,82.9%,90.9%,89.1%,99.9%,90.5%,65.5%,91.5%,77.1%,106%,98.9%,101%,87.4%,87.1%,116%,88.1%,88.8%,36.7%,84.4%,4.94% (active)
COc1cc(CSc2nc3ccc(C)cc3c(=O)n2-c2ccccc2)cc(OC)c1OC,30.1%,14.3%,-7.55% (active),57.2%,38.5%,49.1%,20%,20.8%,36%,52%,14.7%,37%,24.1%,61.7%,44.7%,27.6%,16%,15.8%,21.8%
COc1cc(C2C=C(c3ccc(Cl)cc3)N=C3SC(C)=CN32)cc(OC)c1OC (configuration not stated),84.7%,79.1%,81.8%,91.5%,85.1%,89.2%,91.9%,85.5%,96.8%,105%,102%,90.6%,79.3%,71%,105%,88.7%,86.1%,89.2%,80.2%
CCOc1cc(Br)c(C(C)NC(=O)c2cccc(OC)c2)cc1OCC (configuration not stated),59.8%,17.7%,76.7%,98.3%,58.4%,64.9%,45.1%,-56.2% (active),73.4%,5.81% (active),80.9%,78.8%,54.7%,77.8%,95.7%,81.6%,54%,53.7%,49.3%
Oc1ccccc1-c1nnc(Cn2c(Cc3cccc4ccccc34)nc3ccccc32)o1,94%,102%,88.8%,87.1%,99.2%,89.5%,96.3%,88.7%,89.3%,103%,83.1%,94.5%,63%,99.2%,93.9%,94.3%,106%,99.4%,90.9%
O=C(COc1ccc(-c2nc3ccccc3[nH]2)cc1)N=Nc1c(O)[nH]c2ccccc12,105%,100%,104%,93.4%,55.9%,86.5%,102%,96.2%,100%,99.7%,113%,91.7%,93.4%,128%,98.7%,99.2%,86.4%,4.95% (active),91.8%
COc1ccc(C2CC(c3ccc(-c4ccccc4)cc3)=NN2c2ccc(S(N)(=O)=O)cc2)cc1 (configuration not stated),45.6%,48.6%,81.7%,65.2%,66.8%,19.7%,85.5%,71.1%,50.3%,85.4%,90.3%,52.6%,50%,65.4%,74.7%,45.2%,98%,51.7%,54.8%
COc1ccc(-c2cc(/C=C3\C(=O)Nc4cc(Cl)ccc43)[nH]n2)cc1OC,51.2%,32.2%,47.1%,87%,75.7%,58.5%,64.8%,56.9%,52.9%,74.6%,58.7%,70.5%,74.6%,92.7%,84.3%,63.9%,65.3%,54.2%,75%
